PubChem BioAssay (EPA / NIEHS)
Where “and” joins values, the source holds several entries; their conditions need not be identical. Equal entries are not always repeated. A structure can be active in one record and inactive in another. Calls of active or inactive are those of the source. The calls were made as follows: active = hit-call score of the fitted dose curve at least 0.9, where 1 is the maximum; inactive = score below 0.9.

Columns and labels:
[1] = ATG_CRE_CIS: Attagene CIS-FACTORIAL HepG2 Assay for human cAMP Responsive Element (CRE) binding protein 3 (AID 2282926); conditions: HepG2 CRE cis-reporter, Attagene multiplexed mRNA; actives raise or lower the signal
Method in brief: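 Transfected HepG2 were treated for 24 hours, then RNA was extracted and reporter cDNA amplified with sequence-specific primers. Labelled fragments were separated by capillary electrophoresis, and the CRE signal was fitted bidirectionally with DMSO as baseline.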

[2] = biological target: CCAAT/enhancer-binding protein beta (Homo sapiens) (UniProt P17676); experiment: ATG_C_EBP_CIS: Attagene CIS-FACTORIAL HepG2 Assay for human CCAAT/Enhancer Binding Protein (C/EBP) beta (AID 2282927); conditions: HepG2 Attagene cis-factorial transcription factor reporter; actives raise or lower the signal
Sequence of CCAAT/enhancer-binding protein beta (Homo sapiens) (P17676 whole entry, looked up, the tested form may be a part): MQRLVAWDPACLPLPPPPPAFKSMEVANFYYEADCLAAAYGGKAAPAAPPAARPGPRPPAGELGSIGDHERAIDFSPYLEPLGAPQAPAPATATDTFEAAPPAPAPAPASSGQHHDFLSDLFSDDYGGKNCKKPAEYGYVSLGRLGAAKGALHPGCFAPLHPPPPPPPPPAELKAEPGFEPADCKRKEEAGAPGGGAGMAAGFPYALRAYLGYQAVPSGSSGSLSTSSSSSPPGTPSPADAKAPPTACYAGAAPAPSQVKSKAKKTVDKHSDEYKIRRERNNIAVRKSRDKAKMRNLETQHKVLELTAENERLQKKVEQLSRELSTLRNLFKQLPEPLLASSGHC
Method in brief: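 Endogenous C/EBPb-driven reporter transcripts measured in transfected human HepG2 cells at 24 h via RT-PCR and capillary electrophoresis of labelled fragments. Activity fitted in both directions relative to DMSO baseline.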

[3] = ATG_CMV_CIS: Attagene CIS-FACTORIAL HepG2 Assay for human CMV (Internal Marker) (AID 2282928); conditions: HepG2 CMV promoter reporter, transcription factor profiling; actives raise or lower the signal;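 also: endpoint acts as a background internal control marker rather than a target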
Method in brief: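 Cell system: HepG2, transiently transfected multiple reporter units under cis promoters. Exposure: 24 h. Detection: RT-PCR, FAM labeling, HpaI digestion, capillary electrophoresis. Analysis: bidirectional, DMSO baseline.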

[4] = ATG_DR4_LXR_CIS: Attagene CIS-FACTORIAL HepG2 Assay for human Liver X Receptor (LXR), DR4 submotif (AID 2282929); conditions: HepG2 Attagene DR4 cis-reporter, mRNA transcription; actives raise or lower the signal
Method in brief: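 Transiently transfected HepG2 liver cells; cis-regulated reporters; 24 h dosing. RT-PCR plus CE read-out of reporter mRNA. DMSO baseline, bidirectional curve fitting.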

[5] = ATG_AP_1_CIS: Attagene CIS-FACTORIAL HepG2 Assay for human Activator Protein 1 (AP-1) (AID 2282931); conditions: HepG2 Attagene cis-factorial AP-1 reporter mRNA; actives raise or lower the signal
Method in brief: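 We transfected HepG2 cells transiently with a set of cis-regulated reporter transcription units, dosed them for 24 h, and quantified reporter mRNA via RT-PCR and capillary electrophoresis, scoring gain or loss of signal relative to DMSO.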

[6] = ATG_AP_2_CIS: Attagene CIS-FACTORIAL HepG2 Assay for human Activator Protein 2 (AP-2) (AID 2282932); conditions: HepG2 AP-2 cis-reporter, Attagene transcription factor profiling; actives raise or lower the signal
Method in brief: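 HepG2, transient MRTU transfection, cis-regulated reporters; 24 h compound exposure; RNA isolated, RT-PCR, 6-FAM labelling, HpaI digest, CE fluorescence. DMSO = negative control/baseline, bidirectional fit.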

[7] = ATG_BRE_CIS: Attagene CIS-FACTORIAL HepG2 Assay for human Bone Morphogenetic Protein (BMP) Response Element (BRE) (AID 2282933); conditions: HepG2 BMP response element reporter, Attagene transcription factor profiling; actives raise or lower the signal
Method in brief: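 Read-out: reporter mRNA induction quantified by RT-PCR and capillary electrophoresis after 24 h chemical exposure of transfected HepG2 cells. Endogenous factor activity on the BMP response element; gain or loss fitted against DMSO baseline.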

[8] = biological target: Retinoic acid receptor alpha (Homo sapiens) (UniProt P10276); experiment: ATG_DR5_RAR_CIS: Attagene CIS-FACTORIAL HepG2 Assay for human Retinoic Acid Receptor Alpha (RARE), DR5 submotif (AID 2282934); conditions: HepG2 Attagene cis-factorial RARE DR5 reporter, mRNA; actives raise or lower the signal
Sequence of Retinoic acid receptor alpha (Homo sapiens) (P10276 whole entry, looked up): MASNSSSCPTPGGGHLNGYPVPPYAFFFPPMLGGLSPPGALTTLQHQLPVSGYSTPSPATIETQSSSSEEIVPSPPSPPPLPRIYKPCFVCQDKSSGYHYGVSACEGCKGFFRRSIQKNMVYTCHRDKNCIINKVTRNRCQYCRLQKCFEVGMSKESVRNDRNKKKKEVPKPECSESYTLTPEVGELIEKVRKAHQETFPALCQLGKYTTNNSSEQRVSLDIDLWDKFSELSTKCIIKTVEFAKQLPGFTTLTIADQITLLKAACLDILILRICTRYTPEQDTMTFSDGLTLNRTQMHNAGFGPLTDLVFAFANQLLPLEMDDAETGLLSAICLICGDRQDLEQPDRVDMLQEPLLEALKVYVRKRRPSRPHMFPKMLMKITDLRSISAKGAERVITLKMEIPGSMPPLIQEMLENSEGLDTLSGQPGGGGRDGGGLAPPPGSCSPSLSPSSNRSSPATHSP
Method in brief: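 Reporter transcripts from a DR5-regulated unit, measured via RT-PCR plus capillary electrophoresis, reflect endogenous RAR activity in transiently transfected human HepG2 liver cells. Exposure lasted 24 h; gain or loss of signal scored against DMSO.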

[9] = biological target: Transcription factor E2F1 (Homo sapiens) (UniProt Q01094); experiment: ATG_E2F_CIS: Attagene CIS-FACTORIAL HepG2 Assay for human E2F Transcription Factor 1 (AID 2282935); conditions: HepG2 Attagene cis-reporter, E2F reporter RNA transcripts; actives raise or lower the signal
Sequence of Transcription factor E2F1 (Homo sapiens) (Q01094 whole entry, looked up): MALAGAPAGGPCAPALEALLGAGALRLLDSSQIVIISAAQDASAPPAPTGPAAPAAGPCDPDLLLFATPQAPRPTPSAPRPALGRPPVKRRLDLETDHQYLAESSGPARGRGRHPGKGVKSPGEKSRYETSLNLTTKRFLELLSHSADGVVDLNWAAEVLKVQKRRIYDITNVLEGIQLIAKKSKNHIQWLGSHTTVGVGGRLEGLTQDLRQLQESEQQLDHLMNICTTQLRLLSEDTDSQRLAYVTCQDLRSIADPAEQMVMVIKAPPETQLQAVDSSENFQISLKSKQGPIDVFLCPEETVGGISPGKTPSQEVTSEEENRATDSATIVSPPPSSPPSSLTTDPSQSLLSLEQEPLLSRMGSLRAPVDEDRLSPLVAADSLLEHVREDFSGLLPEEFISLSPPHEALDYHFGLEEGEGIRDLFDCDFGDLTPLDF
Method in brief: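 Cis-element reporter mRNA induction in transiently transfected HepG2, 24 h exposure. Activity fitted in both directions relative to DMSO negative control.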

[10] = ATG_E_Box_CIS: Attagene CIS-FACTORIAL HepG2 Assay for human Enhancer Box (E-box) (AID 2282936); conditions: HepG2 E-box cis-reporter transcription, actives raise or lower the signal
Method in brief: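 Cells: HepG2 (human liver), transient MRTU transfection. Exposure 24 h. RNA → oligo(dT) RT → PCR → 6-FAM label → HpaI → CE. Activity fitted both directions relative to DMSO.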

[11] = ATG_M_61_CIS: Attagene CIS-FACTORIAL HepG2 Assay for M61 Transcription Factor (Internal Marker) (AID 2282937); conditions: HepG2 Attagene CIS-FACTORIAL M61 internal marker reporter; actives raise or lower the signal
Method in brief: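 Multiplexed reporter mRNA assay, HepG2 human hepatoma cells, 24 h treatment. Signal: FAM-labelled, HpaI-digested RT-PCR fragments by CE. Fit: bidirectional, baseline DMSO.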

[12] = ATG_EGR_CIS: Attagene CIS-FACTORIAL HepG2 Assay for human Early Growth Response 1 (EGR1) (AID 2282938); conditions: HepG2 Attagene CIS-FACTORIAL EGR reporter mRNA; actives raise or lower the signal
Method in brief: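 Multiplexed cis-reporter system in human hepatoma HepG2 cells, transiently transfected. Cells are dosed for 24 h; reporter transcripts are amplified, fluorescently tagged and sized by capillary electrophoresis, with DMSO as negative control.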

[13] = ATG_M_19_CIS: Attagene CIS-FACTORIAL HepG2 Assay for M19 Transcription Factor (Internal Marker) (AID 2282939); conditions: HepG2 Attagene CIS-FACTORIAL M19 internal marker reporter; actives raise or lower the signal
Method in brief: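 Readout: fluorescent reporter-transcript fragments by capillary electrophoresis after RT-PCR. Human HepG2 liver cells carried transfected MRTU constructs reporting endogenous transcription-factor activity; exposure 24 h. Gain or loss of signal fitted relative to DMSO.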

[14] = ATG_ERE_CIS: Attagene CIS-FACTORIAL HepG2 Assay for Estrogen Response Element (ERE) (AID 2282940); conditions: HepG2 ERE cis-reporter, Attagene RNA transcript; actives raise or lower the signal
Method in brief: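 Readout: reporter mRNA induction by RT-PCR, FAM-labelled primer extension, HpaI digestion and capillary electrophoresis, 24 h after dosing transfected HepG2 cells. Endogenous transcription factors act on cis-element-regulated reporters. Gain or loss fitted against DMSO.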

[15] = ATG_Ets_CIS: Attagene CIS-FACTORIAL HepG2 Assay for human Erythroblast Transformation Specific (ETS) (AID 2282941); conditions: HepG2 ETS cis-reporter transcription, actives raise or lower the signal
Method in brief: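 After transient cis-reporter transfection, HepG2 cells receive test chemical for 24 h. Reporter mRNA levels, measured by RT-PCR and capillary electrophoresis fluorescence, are analysed bidirectionally relative to the DMSO baseline.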

[16] = biological target: Hepatocyte nuclear factor 3-beta (Homo sapiens) (UniProt Q9Y261); experiment: ATG_FoxA2_CIS: Attagene CIS-FACTORIAL HepG2 Assay for human Forkhead box A2 (FOXA2) (AID 2282942); conditions: HepG2 cis-reporter transcription factor activity, 24 h; actives raise or lower the signal
Sequence of Hepatocyte nuclear factor 3-beta (Homo sapiens) (Q9Y261 whole entry, looked up): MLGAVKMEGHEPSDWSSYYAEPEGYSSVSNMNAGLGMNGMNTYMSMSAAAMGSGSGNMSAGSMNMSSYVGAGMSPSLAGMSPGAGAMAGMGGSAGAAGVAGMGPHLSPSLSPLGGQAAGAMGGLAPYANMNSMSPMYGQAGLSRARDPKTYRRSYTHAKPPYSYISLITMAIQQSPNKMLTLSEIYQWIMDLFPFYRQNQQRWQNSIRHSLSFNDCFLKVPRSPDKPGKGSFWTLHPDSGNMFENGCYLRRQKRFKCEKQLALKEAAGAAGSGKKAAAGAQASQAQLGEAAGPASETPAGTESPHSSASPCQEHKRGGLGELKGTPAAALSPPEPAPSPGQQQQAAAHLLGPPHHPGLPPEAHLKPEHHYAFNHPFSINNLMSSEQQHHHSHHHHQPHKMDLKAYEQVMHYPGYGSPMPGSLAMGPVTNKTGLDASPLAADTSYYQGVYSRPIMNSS
Method in brief: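 Multiplexed cis-element reporter assay in transiently transfected HepG2. Twenty-four hours post-dosing, RNA was reverse-transcribed, amplified, FAM-labelled, HpaI-digested and separated by CE. Activity gain or loss relative to DMSO.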

[17] = ATG_FoxO_CIS: Attagene CIS-FACTORIAL HepG2 Assay for human Forkhead box O (FoxO) (AID 2282943); conditions: HepG2 Attagene cis-reporter, FoxO element, mRNA; actives raise or lower the signal
Method in brief: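 Endogenous transcription factor activity read from multiplexed cis-promoter reporter transcripts in transiently transfected HepG2, 24 h after dosing. Reporter RNA measured via RT-PCR plus capillary electrophoresis of FAM-labeled products; gain or loss relative to DMSO.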

[18] = ATG_GATA_CIS: Attagene CIS-FACTORIAL HepG2 Assay for human GATA Binding Protein (AID 2282944); conditions: HepG2 GATA cis-element reporter, Attagene multiplex mRNA; actives raise or lower the signal
Method in brief: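 Read-out: fluorescent reporter mRNA fragments resolved by capillary electrophoresis after RT-PCR. Human liver HepG2 cells carried transiently transfected cis-regulated reporter constructs; chemicals incubated 24 h; gain or loss of signal fitted relative to DMSO.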

[19] = ATG_GLI_CIS: Attagene CIS-FACTORIAL HepG2 Assay for human Zinc Finger Protein GLI1 (AID 2282945); conditions: HepG2, Attagene cis-factorial reporter mRNA, GLI element; actives raise or lower the signal
Method in brief: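 Bidirectional curve fits relative to DMSO, using reporter mRNA levels from RT-PCR plus capillary electrophoresis. Cells were HepG2 transiently carrying cis-regulated reporter constructs, harvested 24 h after dosing.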

[20] = biological target: Aryl hydrocarbon receptor (Homo sapiens) (UniProt P35869); experiment: ATG_Ahr_CIS: Attagene CIS-FACTORIAL HepG2 Assay for human Aryl Hydrocarbon Receptor (Ahr) (AID 2282930); conditions: HepG2 AhR cis-factorial reporter transcription; actives raise or lower the signal
Sequence of Aryl hydrocarbon receptor (Homo sapiens) (P35869 whole entry, looked up): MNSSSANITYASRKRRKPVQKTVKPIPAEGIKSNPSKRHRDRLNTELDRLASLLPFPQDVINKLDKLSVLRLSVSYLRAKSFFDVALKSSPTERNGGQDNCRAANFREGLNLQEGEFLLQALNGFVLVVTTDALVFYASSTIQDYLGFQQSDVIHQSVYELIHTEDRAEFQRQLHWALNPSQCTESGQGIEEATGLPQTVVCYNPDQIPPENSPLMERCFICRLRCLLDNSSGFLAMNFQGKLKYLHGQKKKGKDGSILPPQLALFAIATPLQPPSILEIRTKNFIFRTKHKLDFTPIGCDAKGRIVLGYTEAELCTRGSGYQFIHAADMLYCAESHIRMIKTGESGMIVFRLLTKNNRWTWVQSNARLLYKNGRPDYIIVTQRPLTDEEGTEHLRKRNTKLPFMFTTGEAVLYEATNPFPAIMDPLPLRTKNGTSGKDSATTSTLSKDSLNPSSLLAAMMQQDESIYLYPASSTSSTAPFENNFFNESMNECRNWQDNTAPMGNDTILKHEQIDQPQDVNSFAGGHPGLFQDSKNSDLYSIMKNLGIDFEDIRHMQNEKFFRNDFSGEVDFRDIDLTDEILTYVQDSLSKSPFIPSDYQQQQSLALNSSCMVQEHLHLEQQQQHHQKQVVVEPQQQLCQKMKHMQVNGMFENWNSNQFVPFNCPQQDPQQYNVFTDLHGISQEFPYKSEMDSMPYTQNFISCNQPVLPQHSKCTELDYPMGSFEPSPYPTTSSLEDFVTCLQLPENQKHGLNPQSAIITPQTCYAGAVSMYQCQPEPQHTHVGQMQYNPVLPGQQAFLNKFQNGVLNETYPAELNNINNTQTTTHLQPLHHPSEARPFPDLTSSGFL
Method in brief: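 Reporter mRNA levels, quantified by RT-PCR and fluorescent capillary electrophoresis, reflect endogenous AhR transcriptional activity in HepG2 cells carrying transfected cis-promoter reporter constructs. Readout at 24 h post-dose; gain or loss fitted against DMSO baseline.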

Measured: AC50

OCC(O)CO
active: [14] 76.6 µM
inactive: [1] | [2] | [3] | [4] | [5] | [6] | [7] | [8] | [9] | [10] | [11] | [12] | [13] | [14] | [15] | [16] | [17] | [18] | [19]

C=CC(N)=O
active: [4] 47.6 µM
not listed: [7] | [11]
inactive: all other assays above

Sc1ccccc1
active: [14] 27.1 µM and 100 µM
not listed: [7] | [8] | [20]
inactive: all other assays above

COc1ccc(O)c(C(C)(C)C)c1
active: [1] 100 µM | [2] 100 µM | [3] 83.1 µM | [5] 55.5 µM | [12] 100 µM | [15] 111 µM
not listed: [20]
inactive: all other assays above

c1ccc(-c2ccccc2)cc1
active: [14] 81.8 µM
not listed: [7] | [20]
inactive: all other assays above

O=S(=O)(O)C(F)(F)C(F)(F)C(F)(F)C(F)(F)F
not listed: [7] | [11] | [20]
inactive: all other assays above
